Source: PubChem BioAssay (NCI)
About 83,000 compounds went through this panel and 20% of them were active in at least one assay; those are over-represented in the sample as a whole.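 Negative percent growth values reflect cell death: -40 means 40% of the cells present at the start died, and -100 means all died.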 Calls of active or inactive are those of the source. The calls were made as follows: active = growth percent below 10; inactive = the rest.

Columns and labels:
Test in all cases: NCI-60 one-dose screen, 48 h (100 = growth as untreated, 0 = no growth, -100 = all killed)
Settings in all cases: 10 µM
SK-MEL-2 melanoma = system: SK-MEL-2 melanoma
EKVX NSCLC = system: EKVX NSCLC
SN12C renal = system: SN12C renal
UO-31 renal = system: UO-31 renal
TK-10 renal = system: TK-10 renal
ACHN renal = system: ACHN renal
CAKI-1 renal = system: CAKI-1 renal
A498 renal = system: A498 renal
CCRF-CEM leukemia = system: CCRF-CEM leukemia
MOLT-4 leukemia = system: MOLT-4 leukemia
RPMI-8226 leukemia = system: RPMI-8226 leukemia
OVCAR-8 ovarian = system: OVCAR-8 ovarian
OVCAR-5 ovarian = system: OVCAR-5 ovarian
OVCAR-4 ovarian = system: OVCAR-4 ovarian
SK-OV-3 ovarian = system: SK-OV-3 ovarian
IGROV1 ovarian = system: IGROV1 ovarian
OVCAR-3 ovarian = system: OVCAR-3 ovarian
HS 578T breast = system: HS 578T breast
NCI/ADR-RES ovarian = system: NCI/ADR-RES ovarian
SR leukemia = system: SR leukemia

Measured: growth

CC1=C2C(=C[C@@](C)(COCOCCCl)[C@@H]2O)C(=O)[C@](C)(O)C12CC2
inactive: RPMI-8226 leukemia 10.1%
active: SK-MEL-2 melanoma -100% | EKVX NSCLC -62.1% | SN12C renal -63% | UO-31 renal -44.1% | TK-10 renal -1.02% | ACHN renal -48% | CAKI-1 renal -14.7% | A498 renal -31.5% | CCRF-CEM leukemia 3.19% | MOLT-4 leukemia -12.4% | OVCAR-8 ovarian -38.4% | OVCAR-5 ovarian -56.6% | OVCAR-4 ovarian -48.6% | SK-OV-3 ovarian -33.7% | IGROV1 ovarian -38.5% | OVCAR-3 ovarian -27.4% | HS 578T breast -15.8% | NCI/ADR-RES ovarian -61.7%

O=C(Nc1nc2ccc([N+](=O)[O-])cc2s1)Nc1ccccc1I
active: SK-MEL-2 melanoma -21.6% | EKVX NSCLC -8.48% | SN12C renal 1.18% | UO-31 renal 0.855% | ACHN renal -0.408% | CAKI-1 renal -19.5% | A498 renal -8.67% | CCRF-CEM leukemia 3.88% | MOLT-4 leukemia 1.39% | RPMI-8226 leukemia -27.9% | OVCAR-5 ovarian 5.55% | SK-OV-3 ovarian -7.59% | HS 578T breast 9.12% | NCI/ADR-RES ovarian -5.83%
inactive: TK-10 renal 10.8% | OVCAR-8 ovarian 11% | OVCAR-4 ovarian 14.4% | IGROV1 ovarian 19.7% | OVCAR-3 ovarian 14.4%

CCOc1ccc(Nc2nc3ccccc3nc2Nc2ccc(OCC)cc2)cc1
active: MOLT-4 leukemia 9.99%
inactive: SK-MEL-2 melanoma 89% | EKVX NSCLC 46.6% | SN12C renal 54.7% | UO-31 renal 54.9% | TK-10 renal 72% | ACHN renal 52.9% | CAKI-1 renal 51.4% | A498 renal 69.1% | CCRF-CEM leukemia 23.7% | SR leukemia 42.2% | RPMI-8226 leukemia 18.5% | OVCAR-5 ovarian 107% | OVCAR-4 ovarian 52.7% | SK-OV-3 ovarian 108% | IGROV1 ovarian 55% | OVCAR-3 ovarian 22.5% | HS 578T breast 107% | NCI/ADR-RES ovarian 65%

N#Cc1c(-c2ccc(F)cc2)nc(SCc2ccc([N+](=O)[O-])cc2)nc1N1CCOCC1
inactive: SK-MEL-2 melanoma 87.4% | EKVX NSCLC 39.3% | SN12C renal 74.6% | UO-31 renal 50.9% | TK-10 renal 84.2% | ACHN renal 51% | CAKI-1 renal 35.9% | A498 renal 64.4% | CCRF-CEM leukemia 77.2% | MOLT-4 leukemia 73.7% | RPMI-8226 leukemia 80.3% | OVCAR-8 ovarian 53.1% | OVCAR-5 ovarian 92.1% | OVCAR-4 ovarian 57.2% | SK-OV-3 ovarian 44.5% | IGROV1 ovarian 80.5% | OVCAR-3 ovarian 69.7% | HS 578T breast 15.6% | NCI/ADR-RES ovarian 41.6%

Nc1cc(-c2cccc(C(=O)NCc3ccc4c(c3)OCO4)c2)ccn1
inactive: SK-MEL-2 melanoma 105% | EKVX NSCLC 76.8% | SN12C renal 104% | UO-31 renal 71.9% | TK-10 renal 103% | ACHN renal 97% | CAKI-1 renal 92.3% | A498 renal 106% | CCRF-CEM leukemia 98.9% | MOLT-4 leukemia 91.1% | SR leukemia 76.1% | RPMI-8226 leukemia 80.6% | OVCAR-4 ovarian 90.1% | SK-OV-3 ovarian 107% | IGROV1 ovarian 112% | OVCAR-3 ovarian 98.5% | HS 578T breast 94.4% | NCI/ADR-RES ovarian 88.5%

CN(C)c1ccc(/C=C/C(=O)c2ccc(NC(=O)CN3C(=O)NC(C)(c4ccccc4)C3=O)cc2)cc1 (stereo unspecified)
inactive: SK-MEL-2 melanoma 76.5% | EKVX NSCLC 66.4% | SN12C renal 73.4% | UO-31 renal 57.7% | TK-10 renal 97.3% | ACHN renal 59.8% | CAKI-1 renal 66.4% | A498 renal 85.5% | CCRF-CEM leukemia 53.1% | MOLT-4 leukemia 36.6% | SR leukemia 42.7% | OVCAR-8 ovarian 67.1% | OVCAR-5 ovarian 86% | OVCAR-4 ovarian 55.4% | SK-OV-3 ovarian 117% | IGROV1 ovarian 86.7% | OVCAR-3 ovarian 61.7% | HS 578T breast 78% | NCI/ADR-RES ovarian 86.6%

COc1csc(/C=N/NC(=O)c2[nH]c3ccc(Br)cc3c2-c2ccccc2)c1
inactive: SK-MEL-2 melanoma 10.3% | EKVX NSCLC 49.2% | UO-31 renal 36.7% | TK-10 renal 32.8% | ACHN renal 19.1% | A498 renal 57.8% | OVCAR-5 ovarian 17.5% | OVCAR-4 ovarian 30.3% | SK-OV-3 ovarian 26.3% | IGROV1 ovarian 22%
active: SN12C renal 5.51% | CAKI-1 renal 9.49% | CCRF-CEM leukemia -2.42% | MOLT-4 leukemia 1.69% | RPMI-8226 leukemia 6.04% | OVCAR-8 ovarian 2.26% | OVCAR-3 ovarian 6.96% | HS 578T breast -1.74% | NCI/ADR-RES ovarian -35.2%

CC1(c2ccccc2)NC(=O)N(CC(=O)Nc2ccc(C(=O)/C=C/C=C/c3ccccc3)cc2)C1=O (stereo unspecified)
inactive: SK-MEL-2 melanoma 90% | EKVX NSCLC 71.6% | SN12C renal 66.9% | UO-31 renal 54.9% | TK-10 renal 84.6% | ACHN renal 48.4% | CAKI-1 renal 63.2% | A498 renal 70.6% | CCRF-CEM leukemia 32.4% | MOLT-4 leukemia 18.6% | SR leukemia 15.2% | OVCAR-8 ovarian 45% | OVCAR-5 ovarian 84.1% | OVCAR-4 ovarian 68.7% | SK-OV-3 ovarian 120% | IGROV1 ovarian 86.5% | OVCAR-3 ovarian 47.1% | HS 578T breast 57.6% | NCI/ADR-RES ovarian 82.7%

Cc1nc(Nc2nc(C)c3ccc(OCCN4CCOCC4)cc3n2)[nH]c(=O)c1C
active: SK-MEL-2 melanoma -90.3% | EKVX NSCLC -3.4% | SN12C renal -10.4% | UO-31 renal -63.8% | ACHN renal -50.2% | CAKI-1 renal -38.4% | A498 renal -79% | CCRF-CEM leukemia -7.55% | MOLT-4 leukemia 1.13% | RPMI-8226 leukemia 7.09% | OVCAR-8 ovarian 0.429% | OVCAR-5 ovarian -39.9% | OVCAR-4 ovarian -22.1% | SK-OV-3 ovarian -6.44% | IGROV1 ovarian -14% | OVCAR-3 ovarian 3.38% | NCI/ADR-RES ovarian -19.5%
inactive: TK-10 renal 17.6% | HS 578T breast 11.9%

Cc1ccc(-c2cc(C(=O)N=Nc3c(O)[nH]c4ccccc34)c3ccccc3n2)cc1
active: SN12C renal -9.28% | SR leukemia 5.31% | OVCAR-8 ovarian -15.8% | OVCAR-4 ovarian 1.61% | OVCAR-3 ovarian -65.7% | NCI/ADR-RES ovarian -16.9%
inactive: SK-MEL-2 melanoma 101% | EKVX NSCLC 38.4% | UO-31 renal 51.6% | TK-10 renal 63.4% | ACHN renal 25.8% | CAKI-1 renal 24.3% | A498 renal 88.2% | CCRF-CEM leukemia 22.9% | MOLT-4 leukemia 31.7% | OVCAR-5 ovarian 69.4% | SK-OV-3 ovarian 91.2% | IGROV1 ovarian 60.1% | HS 578T breast 12.4%

O=C(NO)c1ccc(CNC(=O)[C@H]2Cc3c([nH]c4ccccc34)[C@H](c3ccccc3)N2)cc1
active: SK-MEL-2 melanoma 9.61% | SK-OV-3 ovarian -3.43%
inactive: EKVX NSCLC 44.8% | SN12C renal 46.7% | UO-31 renal 46.3% | TK-10 renal 30.9% | ACHN renal 70.8% | CAKI-1 renal 78.3% | A498 renal 23.2% | CCRF-CEM leukemia 22.2% | MOLT-4 leukemia 12.7% | SR leukemia 23.8% | RPMI-8226 leukemia 15.1% | OVCAR-5 ovarian 15.3% | OVCAR-4 ovarian 53.7% | IGROV1 ovarian 46.9% | OVCAR-3 ovarian 22.7% | HS 578T breast 17.3% | NCI/ADR-RES ovarian 63%

CN(CCF)c1ccc(/C=C/C(=O)c2ccc(N)cc2O)cc1
inactive: SK-MEL-2 melanoma 93% | EKVX NSCLC 93.8% | SN12C renal 76.2% | UO-31 renal 53.2% | TK-10 renal 100% | ACHN renal 79.3% | CAKI-1 renal 60.4% | A498 renal 115% | CCRF-CEM leukemia 60.8% | MOLT-4 leukemia 58% | RPMI-8226 leukemia 62.8% | OVCAR-8 ovarian 70.6% | OVCAR-5 ovarian 90% | OVCAR-4 ovarian 68.8% | SK-OV-3 ovarian 105% | IGROV1 ovarian 94.3% | OVCAR-3 ovarian 80.8% | HS 578T breast 112% | NCI/ADR-RES ovarian 71.7%

N#Cc1ccc(-c2nn(-c3ccc(C(=O)O)cc3)cc2CNc2cccc(Br)c2)cc1
inactive: SK-MEL-2 melanoma 71.7% | EKVX NSCLC 65.9% | SN12C renal 59.2% | UO-31 renal 60.5% | TK-10 renal 102% | ACHN renal 66.8% | CAKI-1 renal 73.4% | A498 renal 94.5% | CCRF-CEM leukemia 23.7% | MOLT-4 leukemia 23.9% | RPMI-8226 leukemia 33.1% | OVCAR-8 ovarian 49% | OVCAR-5 ovarian 99.6% | OVCAR-4 ovarian 75.5% | SK-OV-3 ovarian 112% | IGROV1 ovarian 79% | OVCAR-3 ovarian 38.7% | HS 578T breast 52.6%

COc1cc(/C=C/C(=O)c2ccc(NC(=O)CN3C(=O)NC(C)(c4ccccc4)C3=O)cc2)cc(OC)c1OC (stereo unspecified)
inactive: SK-MEL-2 melanoma 86% | EKVX NSCLC 73.2% | SN12C renal 10.7% | UO-31 renal 73.9% | TK-10 renal 98.6% | ACHN renal 56% | CAKI-1 renal 75.3% | A498 renal 132% | OVCAR-8 ovarian 10.4% | OVCAR-5 ovarian 34.6% | OVCAR-4 ovarian 32.9% | SK-OV-3 ovarian 112% | IGROV1 ovarian 26.7% | HS 578T breast 39.3% | NCI/ADR-RES ovarian 102%
active: CCRF-CEM leukemia 7.14% | MOLT-4 leukemia 1.84% | SR leukemia 5.93% | OVCAR-3 ovarian -6.99%

CN1C(=O)N(C)C2SC(N/N=C/C=C/c3ccccc3)=NC21 (stereo unspecified)
inactive: SK-MEL-2 melanoma 81.9% | EKVX NSCLC 86.6% | SN12C renal 85.6% | UO-31 renal 58.4% | TK-10 renal 99.6% | ACHN renal 92.7% | CAKI-1 renal 83.6% | A498 renal 81.5% | CCRF-CEM leukemia 47.5% | MOLT-4 leukemia 46.7% | SR leukemia 13.2% | RPMI-8226 leukemia 77.1% | OVCAR-4 ovarian 72.4% | SK-OV-3 ovarian 98.4% | IGROV1 ovarian 68.5% | OVCAR-3 ovarian 28.8% | HS 578T breast 89.7% | NCI/ADR-RES ovarian 73.9%

CN1C(=O)N(C)C2SC(N/N=C/c3ccc(F)cc3)=NC21 (stereo unspecified)
active: OVCAR-3 ovarian -41.9%
inactive: SK-MEL-2 melanoma 26.5% | EKVX NSCLC 77.2% | SN12C renal 52.5% | UO-31 renal 47.7% | TK-10 renal 72.4% | ACHN renal 60.1% | CAKI-1 renal 46.3% | A498 renal 57.6% | CCRF-CEM leukemia 40.3% | MOLT-4 leukemia 45.4% | SR leukemia 11.7% | RPMI-8226 leukemia 77% | OVCAR-5 ovarian 77.9% | OVCAR-4 ovarian 77.2% | SK-OV-3 ovarian 61.8% | IGROV1 ovarian 46% | HS 578T breast 33.5% | NCI/ADR-RES ovarian 13%
